Records with an inconclusive call do not appear. Activity calls are given as the source filed them. The calls were made as follows, unless noted: active = hit-call score of the fitted dose curve at least 0.9, where 1 is the maximum; inconclusive = response in the unintended direction; inactive = score below 0.9.
Experiments:
[1] = ATG_M_19_CIS: Attagene CIS-FACTORIAL HepG2 Assay for M19 Transcription Factor (Internal Marker) (AID 2282939; active = hit-call score of the fitted dose curve at least 0.9, where 1 is the maximum; inactive = score below 0.9); conditions: HepG2 Attagene CIS-FACTORIAL M19 internal marker reporter; actives raise or lower the signal
Outline: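 HepG2 cells transiently transfected with cis-regulated multiplexed reporter units, dosed 24 h. Reporter mRNA quantified by RT-PCR and capillary electrophoresis; internal background marker fitted bidirectionally versus DMSO.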

[2] = ATG_GATA_CIS: Attagene CIS-FACTORIAL HepG2 Assay for human GATA Binding Protein (AID 2282944; active = hit-call score of the fitted dose curve at least 0.9, where 1 is the maximum; inactive = score below 0.9); conditions: HepG2 GATA cis-element reporter, Attagene multiplex mRNA; actives raise or lower the signal
Outline: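 HepG2 cells transiently transfected with multiplexed cis-element reporter units measure endogenous GATA activity; after 24 h compound exposure, reporter mRNA quantified by RT-PCR and capillary electrophoresis. Changes fitted in both directions vs DMSO.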

[3] = ATG_GRE_CIS: Attagene CIS-FACTORIAL HepG2 Assay for human Glucocorticoid Response Elements (GRE) (AID 2282947; active = hit-call score of the fitted dose curve at least 0.9, where 1 is the maximum; inactive = score below 0.9); conditions: HepG2 GRE cis-reporter, Attagene multiplex mRNA; actives raise or lower the signal
Outline: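 Read-out: fluorescent reporter-transcript fragments separated by capillary electrophoresis after RT-PCR. Transiently transfected HepG2 cells carrying cis-element-driven reporter units were dosed for 24 h; gain or loss of signal fitted against DMSO control.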

[4] = molecular target: Hepatocyte nuclear factor 6 (Homo sapiens) (UniProt Q9UBC0); experiment: ATG_HNF6_CIS: Attagene CIS-FACTORIAL HepG2 Assay for human Hepatocyte Nuclear Factor 6 (HNF6) (AID 2282952; active = hit-call score of the fitted dose curve at least 0.9, where 1 is the maximum; inactive = score below 0.9); conditions: HepG2 Attagene cis-factorial HNF6 reporter transcription; actives raise or lower the signal
Hepatocyte nuclear factor 6 (Homo sapiens), sequence (Q9UBC0 whole entry, looked up): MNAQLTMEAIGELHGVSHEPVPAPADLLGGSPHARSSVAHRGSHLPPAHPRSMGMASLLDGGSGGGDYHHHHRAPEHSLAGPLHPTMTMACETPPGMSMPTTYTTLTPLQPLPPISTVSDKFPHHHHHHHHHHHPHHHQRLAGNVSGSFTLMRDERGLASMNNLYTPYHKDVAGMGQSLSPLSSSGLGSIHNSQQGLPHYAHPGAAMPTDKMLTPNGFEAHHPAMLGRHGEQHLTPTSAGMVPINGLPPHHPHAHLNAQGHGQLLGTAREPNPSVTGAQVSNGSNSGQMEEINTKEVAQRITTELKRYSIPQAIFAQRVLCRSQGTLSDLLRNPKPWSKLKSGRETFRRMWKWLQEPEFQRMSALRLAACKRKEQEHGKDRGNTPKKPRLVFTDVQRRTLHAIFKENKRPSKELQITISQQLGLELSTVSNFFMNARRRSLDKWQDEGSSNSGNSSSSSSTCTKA
Outline: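 Endogenous transcription factor activity in human HepG2 liver cells was captured through cis-regulated reporter constructs. After 24 h treatment, reporter mRNA was measured by RT-PCR with capillary electrophoresis, and activity was fitted in both directions relative to DMSO.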

[5] = ATG_PBREM_CIS: Attagene CIS-FACTORIAL HepG2 Assay for human Phenobarbital-responsive Enhancer Module (PBREM) (AID 2282955; active = hit-call score of the fitted dose curve at least 0.9, where 1 is the maximum; inactive = score below 0.9); conditions: HepG2 PBREM cis-reporter, Attagene multiplexed transcription; actives raise or lower the signal
Outline: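 HepG2 cells transiently transfected with multiple cis-regulated reporter transcription units; endogenous factor activity at the PBREM element measured as reporter mRNA 24 h after dosing, via RT-PCR and capillary electrophoresis of fluorescent fragments; bidirectional fitting versus DMSO.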

[6] = molecular target: Paired box protein Pax-6 (Homo sapiens) (UniProt P26367); experiment: ATG_Pax6_CIS: Attagene CIS-FACTORIAL HepG2 Assay for human Paired Box 6 (PAX6) (AID 2282956; active = hit-call score of the fitted dose curve at least 0.9, where 1 is the maximum; inactive = score below 0.9); conditions: HepG2 CIS-FACTORIAL PAX6 reporter transcription, RNA readout; actives raise or lower the signal
Paired box protein Pax-6 (Homo sapiens), sequence (P26367 whole entry, looked up): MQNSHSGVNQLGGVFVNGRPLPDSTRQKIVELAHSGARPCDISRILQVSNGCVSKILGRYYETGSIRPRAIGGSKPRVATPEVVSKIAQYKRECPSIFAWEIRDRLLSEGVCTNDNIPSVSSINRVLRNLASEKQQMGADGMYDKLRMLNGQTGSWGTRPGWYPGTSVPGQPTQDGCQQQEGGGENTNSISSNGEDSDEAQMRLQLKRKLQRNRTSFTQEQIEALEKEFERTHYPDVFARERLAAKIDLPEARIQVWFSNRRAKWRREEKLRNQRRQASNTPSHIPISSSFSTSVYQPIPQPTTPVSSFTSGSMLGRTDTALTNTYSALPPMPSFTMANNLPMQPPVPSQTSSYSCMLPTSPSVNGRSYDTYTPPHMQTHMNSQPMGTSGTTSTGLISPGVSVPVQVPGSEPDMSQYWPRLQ
Outline: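 Fluorescent RT-PCR products separated by capillary electrophoresis report PAX6-linked promoter mRNA in HepG2 cells 24 h post-dose. Curves fitted bidirectionally, DMSO as negative control.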

[7] = ATG_TA_CIS: Attagene CIS-FACTORIAL HepG2 Assay for human TA Basal Promoter (AID 2282964; active = hit-call score of the fitted dose curve at least 0.9, where 1 is the maximum; inactive = score below 0.9); conditions: HepG2 Attagene CIS-factorial TA basal promoter reporter; actives raise or lower the signal
Outline: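 HepG2 cells transiently transfected with multiple reporter units under cis promoter elements, reporting endogenous transcription factor activity; this endpoint tracks the TA basal promoter as background control. Reporter mRNA after 24 h dosing measured by RT-PCR/capillary electrophoresis; bidirectional fits versus DMSO.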

[8] = molecular target: Hepatocyte nuclear factor 4-alpha (Homo sapiens) (UniProt P41235); experiment: ATG_HNF4a_TRANS: Attagene TRANS-FACTORIAL HepG2 Assay for human Hepatocyte Nuclear Factor 4 alpha (HNF4a) (AID 2282982); conditions: HepG2 HNF4a transactivation reporter, mRNA readout
Hepatocyte nuclear factor 4-alpha (Homo sapiens), sequence (P41235 whole entry, looked up): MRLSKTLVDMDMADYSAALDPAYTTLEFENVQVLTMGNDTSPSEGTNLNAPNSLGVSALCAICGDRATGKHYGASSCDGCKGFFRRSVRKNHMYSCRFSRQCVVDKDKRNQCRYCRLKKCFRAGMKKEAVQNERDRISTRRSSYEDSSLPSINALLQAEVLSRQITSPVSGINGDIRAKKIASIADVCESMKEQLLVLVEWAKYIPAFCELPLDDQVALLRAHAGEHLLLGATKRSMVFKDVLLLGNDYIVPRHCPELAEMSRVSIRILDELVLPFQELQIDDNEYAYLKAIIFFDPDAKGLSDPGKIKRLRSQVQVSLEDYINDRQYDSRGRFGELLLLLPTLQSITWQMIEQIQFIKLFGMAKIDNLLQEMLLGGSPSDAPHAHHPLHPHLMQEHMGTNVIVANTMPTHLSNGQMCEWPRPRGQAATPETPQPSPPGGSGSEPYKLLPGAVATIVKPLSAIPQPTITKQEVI
Outline: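 Transient MRTU transfection of HepG2, 24 h dosing. Readout: reporter mRNA via RT-PCR + capillary electrophoresis, fluorescence; activity fit upward relative to DMSO control.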

[9] = ATG_M_06_TRANS: Attagene TRANS-FACTORIAL HepG2 Assay for M06 Transcription Factor (Internal Marker) (AID 2282983); conditions: HepG2 Attagene TRANS M06 internal marker reporter;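 also: reporter transcript level by RT-PCR then capillary electrophoresis fluorescence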
Outline: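 Human liver HepG2 cells bearing transiently transfected chimeric NR-GAL4 reporter units were treated with chemicals for 24 h. Total RNA was reverse-transcribed, reporter sequences amplified and labelled, then quantified by capillary electrophoresis. Activity was fitted upward relative to DMSO.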

[10] = ATG_M_32_TRANS: Attagene TRANS-FACTORIAL HepG2 Assay for M32 Transcription Factor (Internal Marker) (AID 2282984); conditions: HepG2 Attagene TRANS M32 internal marker reporter
Outline: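 Read-out: fluorescent reporter cDNA fragments resolved by capillary electrophoresis after RT-PCR of total RNA. Transfected HepG2 cells were exposed to chemical for 24 h. Activity scored in the positive direction relative to DMSO.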

[11] = ATG_NFI_CIS: Attagene CIS-FACTORIAL HepG2 Assay for human Nuclear Factor I (NFI) (AID 2282989; active = hit-call score of the fitted dose curve at least 0.9, where 1 is the maximum; inactive = score below 0.9); conditions: HepG2 cis-regulatory reporter, NFI response element transcription; actives raise or lower the signal
Outline: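 Endogenous TF activity in HepG2 cells transiently transfected with cis-element-driven multiplexed reporter units, read 24 h after dosing. Reporter mRNA quantified by RT-PCR, 6-FAM labelling, HpaI digestion and capillary electrophoresis; bidirectional fit versus DMSO.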

[12] = ATG_NF_kB_CIS: Attagene CIS-FACTORIAL HepG2 Assay for human Nuclear Factor Kappa B (NF-kB) (AID 2282991; active = hit-call score of the fitted dose curve at least 0.9, where 1 is the maximum; inactive = score below 0.9); conditions: HepG2 Attagene cis-factorial NF-kB reporter mRNA; actives raise or lower the signal
Outline: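 HepG2 cells transiently transfected with multiplexed cis-element reporter units measuring endogenous transcription factor activity; reporter mRNA read 24 h after dosing by RT-PCR, fluorescent labelling, HpaI digestion and capillary electrophoresis. Bidirectional fit against DMSO baseline.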

[13] = molecular target: Retinoic acid receptor RXR-alpha (Homo sapiens) (UniProt P19793); experiment: ATG_RXRa_TRANS: Attagene TRANS-FACTORIAL HepG2 Assay for human Retinoid X Receptor alpha (RXRa) (AID 2283012)
Retinoic acid receptor RXR-alpha (Homo sapiens), sequence (P19793 whole entry, looked up, the tested form may be a part): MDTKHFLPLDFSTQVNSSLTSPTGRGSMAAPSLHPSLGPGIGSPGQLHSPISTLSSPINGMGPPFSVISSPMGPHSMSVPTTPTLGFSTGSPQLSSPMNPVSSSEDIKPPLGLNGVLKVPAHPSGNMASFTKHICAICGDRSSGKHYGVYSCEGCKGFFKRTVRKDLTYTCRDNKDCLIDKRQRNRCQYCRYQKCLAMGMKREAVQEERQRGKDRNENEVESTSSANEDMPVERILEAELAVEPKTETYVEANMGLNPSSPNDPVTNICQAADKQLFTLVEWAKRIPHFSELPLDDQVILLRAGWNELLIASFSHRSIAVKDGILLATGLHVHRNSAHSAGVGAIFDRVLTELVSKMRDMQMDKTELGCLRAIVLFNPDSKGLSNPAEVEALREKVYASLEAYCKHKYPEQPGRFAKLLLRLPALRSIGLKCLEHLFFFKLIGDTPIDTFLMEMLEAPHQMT
Outline: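 Chimeric NR-GAL4 trans-activation in HepG2, 24 h treatment; reporter transcripts quantified by fluorescence on capillary electrophoresis, analysed for upward change from DMSO.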

[14] = molecular target: human Retinoid X Receptor beta (RXRb), RXRB (gene 6257) (UniProt P28702); experiment: ATG_RXRb_TRANS: Attagene TRANS-FACTORIAL HepG2 Assay for human Retinoid X Receptor beta (RXRb) (AID 2283013)
human Retinoid X Receptor beta (RXRb), RXRB (gene 6257), sequence (P28702 whole entry, looked up, the tested form may be a part): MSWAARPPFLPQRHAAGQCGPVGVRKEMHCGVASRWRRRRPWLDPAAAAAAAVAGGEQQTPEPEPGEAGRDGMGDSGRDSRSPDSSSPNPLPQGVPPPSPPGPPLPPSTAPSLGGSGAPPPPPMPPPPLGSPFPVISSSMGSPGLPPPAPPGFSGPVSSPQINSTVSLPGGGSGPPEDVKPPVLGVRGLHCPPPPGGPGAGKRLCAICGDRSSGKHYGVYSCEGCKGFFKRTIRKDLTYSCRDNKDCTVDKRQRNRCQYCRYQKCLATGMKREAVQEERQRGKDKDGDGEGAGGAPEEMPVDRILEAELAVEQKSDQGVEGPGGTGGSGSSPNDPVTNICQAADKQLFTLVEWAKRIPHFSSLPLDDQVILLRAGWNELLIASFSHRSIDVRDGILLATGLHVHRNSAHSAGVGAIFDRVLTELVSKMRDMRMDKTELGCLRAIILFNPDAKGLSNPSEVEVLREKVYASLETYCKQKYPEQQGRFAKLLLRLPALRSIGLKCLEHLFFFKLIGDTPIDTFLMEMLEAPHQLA
Outline: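 After a 24 h incubation with test chemical, transfected HepG2 cells carrying NR-Gal4 fusions and GAL4-UAS reporter transcription units yield RNA whose reporter cDNA is FAM-labelled, HpaI-cut and sized by capillary electrophoresis; increases over DMSO are scored.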

[15] = molecular target: human Vitamin D Receptor (VDR), VDR (gene 7421) (UniProt P11473); experiment: ATG_VDR_TRANS: Attagene TRANS-FACTORIAL HepG2 Assay for human Vitamin D Receptor (VDR) (AID 2283022)
human Vitamin D Receptor (VDR), VDR (gene 7421), sequence (P11473 whole entry, looked up, the tested form may be a part): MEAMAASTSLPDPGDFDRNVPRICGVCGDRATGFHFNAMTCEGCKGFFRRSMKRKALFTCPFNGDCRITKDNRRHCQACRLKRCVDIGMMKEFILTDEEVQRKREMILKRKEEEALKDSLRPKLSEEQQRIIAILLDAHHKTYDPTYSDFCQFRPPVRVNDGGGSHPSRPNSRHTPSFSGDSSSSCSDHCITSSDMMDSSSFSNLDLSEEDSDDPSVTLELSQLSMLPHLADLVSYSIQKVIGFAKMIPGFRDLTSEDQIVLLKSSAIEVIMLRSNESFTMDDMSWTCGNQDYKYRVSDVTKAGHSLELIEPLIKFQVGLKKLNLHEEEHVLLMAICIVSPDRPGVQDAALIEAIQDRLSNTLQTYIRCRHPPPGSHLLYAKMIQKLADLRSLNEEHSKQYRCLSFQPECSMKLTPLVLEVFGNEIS
Outline: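 Fluorescence of labelled reporter cDNA fragments, resolved by capillary electrophoresis, gives mRNA induction after 24 h treatment of HepG2 cells carrying transfected Gal4-fusion reporter units. Activity is fitted in the positive direction with DMSO as baseline.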

[16] = TOX21_p53_BLA_p2_viability: Viability Assessment in the Tox21 HCT-116 p53 Agonism Beta-lactamase Assay, Phase 2 (AID 2283591);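 also: compound exposure lasted 16 h at 37 °C; actives lower the ATP signal meaning cytotoxicity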
Outline: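 HCT116 p53-bla cells, 4000/well, dosed after 5 h plating (217-fold dilution of DMSO stocks) and incubated 16 h at 37C. Viability taken as cellular ATP by CellTiter-Glo luminescence after 30 min RT; signal loss marks cytotoxicity.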

[17] = molecular target: Cellular tumor antigen p53 (Homo sapiens) (UniProt P04637); experiment: TOX21_p53_BLA_p3_ratio: Tox21 HCT-116 p53 Agonism Beta-lactamase Assay, Ratio, Phase 3 (AID 2283596)
Cellular tumor antigen p53 (Homo sapiens), sequence (P04637 whole entry, looked up): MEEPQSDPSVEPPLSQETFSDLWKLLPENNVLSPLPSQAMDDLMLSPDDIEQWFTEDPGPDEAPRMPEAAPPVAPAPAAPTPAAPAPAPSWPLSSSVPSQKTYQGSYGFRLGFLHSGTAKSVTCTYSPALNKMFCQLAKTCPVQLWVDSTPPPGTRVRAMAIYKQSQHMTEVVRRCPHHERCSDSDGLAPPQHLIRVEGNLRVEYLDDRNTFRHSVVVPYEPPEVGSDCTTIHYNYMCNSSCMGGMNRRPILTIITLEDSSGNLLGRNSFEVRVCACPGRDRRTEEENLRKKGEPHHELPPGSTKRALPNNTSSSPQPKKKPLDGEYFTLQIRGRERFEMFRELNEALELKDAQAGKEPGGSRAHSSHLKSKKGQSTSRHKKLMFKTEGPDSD
Outline: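 Cells were seeded at 4000/well, rested 5 h at 37C, then dosed with DMSO compound solutions (217-fold dilution) for 16 h. CCF4-AM substrate was loaded for 2 h at room temperature, and the 460/530 nm emission ratio was fitted for gain of signal versus DMSO.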

[18] = molecular target: Cellular tumor antigen p53 (Homo sapiens) (UniProt P04637); experiment: TOX21_p53_BLA_p5_ratio: Tox21 HCT-116 p53 Agonism Beta-lactamase Assay, Ratio, Phase 5 (AID 2283599)
Outline: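 HCT-116 p53-bla cells (4000/well) plated 5 h, dosed with compound (217-fold DMSO dilution) for 16 h at 37 C; CCF4-AM substrate 2 h at room temperature. Activity is the 460/530 nm emission ratio (405 nm excitation), fitted in gain-of-signal direction versus DMSO.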

[19] = molecular target: Cellular tumor antigen p53 (Homo sapiens) (UniProt P04637); experiment: TOX21_p53_BLA_p4_ratio: Tox21 HCT-116 p53 Agonism Beta-lactamase Assay, Ratio, Phase 4 (AID 2283601)
Outline: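 HCT-116 p53 beta-lactamase reporter cells (4000/well) preincubated 5 h, then compound (217-fold dilution of DMSO stock) for 16 h at 37C. CCF4-AM substrate added 2 h at room temperature; 460/530 nm emission ratio fitted upward versus DMSO.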

[20] = molecular target: Cellular tumor antigen p53 (Homo sapiens) (UniProt P04637); experiment: TOX21_p53_BLA_p2_ratio: Tox21 HCT-116 p53 Agonism Beta-lactamase Assay, Ratio, Phase 2 (AID 2283592)
Outline: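 Cleaved-to-uncleaved substrate ratio (460 vs 530 nm) measured in HCT116 cells with an inducible beta-lactamase reporter linked to p53 activity. Compounds incubated 16 h at 37C before 2 h room-temperature CCF4-AM loading.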

Measured: AC50

CCCC(=O)OC/C=C(\C)CCC=C(C)C
not listed: [16] | [17] | [18] | [19] | [20]
inactive: all other assays above

O=S(=O)(O)c1cccc2ccccc12
not listed: [5] | [10] | [12] | [14] | [15] | [20]
inactive: all other assays above

CN1CCCC1
inactive: [2] | [5] | [8] | [9] | [10] | [12] | [13] | [16] | [20] | [18] | [19]

CC(=O)OC(C)(C)Cc1ccccc1
not listed: [2] | [3] | [5] | [10] | [14] | [18]
inactive: all other assays above

c1cc(N(CC2CO2)CC2CO2)ccc1Cc1ccc(N(CC2CO2)CC2CO2)cc1 (stereo not given)
active: [6] 9.31 µM | [11] 5.98 µM | [20] 26.8 µM | [17] 81.6 µM | [18] 55.4 µM
not listed: [4] | [7] | [9] | [19]
inactive: all other assays above
